PubChem BioAssay AID1671202 (University of Kansas High Throughput Screening Laboratory, 2021)
Values joined by “and” are separate entries in the source; they are usually repeats but may differ in a detail not shown here. Identical values can stand only once. Among all 190,000 compounds or so, about 6,900 (3.6%) were called active. Rule as the data show it: active = inhibition above about 50%; inactive = the rest. This excerpt belongs to a sample that is enriched for actives. More than one record can exist for a structure, and the calls need not agree.

molecular target: Huntingtin (Homo sapiens) (UniProt P42858); test: mutant huntingtin-calmodulin interaction inhibitors – biochemical, AlphaScreen, primary screen (AID 1671202); conditions: AlphaScreen His-mHTT/GST-CaM binding, luminescence; at 15 µM, stronger effect = higher value;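 as to inhibition: 0% = both proteins with DMSO and 100% = one protein alone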
Sequence (P42858 whole entry, looked up, stated change not applied): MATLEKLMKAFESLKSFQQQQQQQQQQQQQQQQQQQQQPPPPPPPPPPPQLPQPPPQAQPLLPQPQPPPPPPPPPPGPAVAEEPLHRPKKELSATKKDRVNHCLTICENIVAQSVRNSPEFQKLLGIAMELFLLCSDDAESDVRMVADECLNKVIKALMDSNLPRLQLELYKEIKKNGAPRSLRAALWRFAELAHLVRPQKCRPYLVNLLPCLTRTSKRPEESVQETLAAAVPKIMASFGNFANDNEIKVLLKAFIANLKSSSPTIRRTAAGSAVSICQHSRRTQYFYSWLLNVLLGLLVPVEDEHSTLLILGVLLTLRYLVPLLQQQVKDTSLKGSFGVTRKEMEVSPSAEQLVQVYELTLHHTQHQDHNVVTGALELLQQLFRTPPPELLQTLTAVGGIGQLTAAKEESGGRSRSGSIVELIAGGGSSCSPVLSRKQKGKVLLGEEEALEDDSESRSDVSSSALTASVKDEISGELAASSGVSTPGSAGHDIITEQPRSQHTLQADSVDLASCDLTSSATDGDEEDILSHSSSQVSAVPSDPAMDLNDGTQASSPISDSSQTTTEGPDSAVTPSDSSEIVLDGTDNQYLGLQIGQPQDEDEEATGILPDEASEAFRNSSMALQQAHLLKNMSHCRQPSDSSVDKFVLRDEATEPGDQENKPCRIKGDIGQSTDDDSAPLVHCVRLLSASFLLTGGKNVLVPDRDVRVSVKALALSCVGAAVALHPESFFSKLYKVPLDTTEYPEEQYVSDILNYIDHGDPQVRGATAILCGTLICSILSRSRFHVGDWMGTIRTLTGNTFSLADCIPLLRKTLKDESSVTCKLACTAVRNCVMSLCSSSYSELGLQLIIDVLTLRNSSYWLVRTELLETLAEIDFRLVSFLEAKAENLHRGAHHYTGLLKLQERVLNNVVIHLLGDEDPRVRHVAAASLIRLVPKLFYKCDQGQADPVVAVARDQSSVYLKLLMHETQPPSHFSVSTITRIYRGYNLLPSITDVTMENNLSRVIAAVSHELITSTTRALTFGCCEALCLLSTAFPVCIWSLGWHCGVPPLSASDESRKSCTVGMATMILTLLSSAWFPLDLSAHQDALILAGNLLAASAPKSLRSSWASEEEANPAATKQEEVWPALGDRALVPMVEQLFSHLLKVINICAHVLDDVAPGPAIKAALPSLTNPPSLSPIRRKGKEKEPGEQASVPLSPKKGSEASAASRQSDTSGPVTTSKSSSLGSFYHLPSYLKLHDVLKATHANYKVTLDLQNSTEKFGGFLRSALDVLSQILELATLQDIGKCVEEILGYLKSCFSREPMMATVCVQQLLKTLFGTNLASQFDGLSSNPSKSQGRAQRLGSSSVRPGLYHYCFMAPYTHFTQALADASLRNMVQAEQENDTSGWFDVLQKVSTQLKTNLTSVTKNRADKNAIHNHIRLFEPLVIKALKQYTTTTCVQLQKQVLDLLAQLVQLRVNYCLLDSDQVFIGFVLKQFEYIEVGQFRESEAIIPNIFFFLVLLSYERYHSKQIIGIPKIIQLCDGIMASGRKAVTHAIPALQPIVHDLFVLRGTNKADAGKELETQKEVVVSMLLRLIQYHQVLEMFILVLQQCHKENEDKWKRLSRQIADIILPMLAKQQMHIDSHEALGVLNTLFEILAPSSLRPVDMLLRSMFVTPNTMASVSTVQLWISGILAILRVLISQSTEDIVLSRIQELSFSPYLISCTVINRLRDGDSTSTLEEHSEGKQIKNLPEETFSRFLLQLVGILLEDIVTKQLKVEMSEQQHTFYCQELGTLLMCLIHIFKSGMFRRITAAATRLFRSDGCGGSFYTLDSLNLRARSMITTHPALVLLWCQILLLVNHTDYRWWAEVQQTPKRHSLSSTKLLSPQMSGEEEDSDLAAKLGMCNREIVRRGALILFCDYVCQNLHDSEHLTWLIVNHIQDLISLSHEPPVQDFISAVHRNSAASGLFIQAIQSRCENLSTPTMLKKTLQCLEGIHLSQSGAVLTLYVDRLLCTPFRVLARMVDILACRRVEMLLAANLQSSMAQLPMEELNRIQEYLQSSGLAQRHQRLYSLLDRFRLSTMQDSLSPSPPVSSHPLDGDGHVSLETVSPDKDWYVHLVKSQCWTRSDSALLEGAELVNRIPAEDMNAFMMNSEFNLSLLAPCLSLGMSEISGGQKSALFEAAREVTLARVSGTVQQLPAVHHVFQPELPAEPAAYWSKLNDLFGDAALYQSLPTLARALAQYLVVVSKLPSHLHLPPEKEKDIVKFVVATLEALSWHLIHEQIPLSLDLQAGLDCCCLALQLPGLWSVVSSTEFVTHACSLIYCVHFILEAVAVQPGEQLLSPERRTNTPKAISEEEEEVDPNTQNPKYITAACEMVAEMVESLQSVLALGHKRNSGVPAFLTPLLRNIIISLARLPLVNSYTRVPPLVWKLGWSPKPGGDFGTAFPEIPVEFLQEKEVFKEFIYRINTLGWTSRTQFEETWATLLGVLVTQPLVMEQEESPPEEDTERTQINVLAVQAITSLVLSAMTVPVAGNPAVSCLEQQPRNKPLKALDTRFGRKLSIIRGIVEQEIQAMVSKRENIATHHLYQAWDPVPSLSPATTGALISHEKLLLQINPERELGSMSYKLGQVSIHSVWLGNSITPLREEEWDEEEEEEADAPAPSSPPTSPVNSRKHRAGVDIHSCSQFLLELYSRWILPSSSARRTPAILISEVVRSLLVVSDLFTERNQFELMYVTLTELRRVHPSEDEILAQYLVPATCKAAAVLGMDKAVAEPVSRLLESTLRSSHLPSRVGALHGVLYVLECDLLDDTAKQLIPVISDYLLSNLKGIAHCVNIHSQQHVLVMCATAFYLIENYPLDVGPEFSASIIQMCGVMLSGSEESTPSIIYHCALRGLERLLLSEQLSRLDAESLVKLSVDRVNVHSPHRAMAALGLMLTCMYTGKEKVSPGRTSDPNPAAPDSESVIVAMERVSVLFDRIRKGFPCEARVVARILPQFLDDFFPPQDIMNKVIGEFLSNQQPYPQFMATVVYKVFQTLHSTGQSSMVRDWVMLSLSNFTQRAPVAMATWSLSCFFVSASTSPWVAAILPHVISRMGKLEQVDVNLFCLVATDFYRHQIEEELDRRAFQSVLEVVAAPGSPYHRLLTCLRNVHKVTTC

Row | Structure (SMILES) | inhibition
1 | COc1ccc(/C=C/C(=O)Nc2c3c(nn2-c2ccccc2C)CSC3)cc1OC | 29% (inactive)
2 | COc1ccc([N+](=O)[O-])cc1NCc1ccccc1Br | -6.4% (inactive)
3 | O=C(NCC1(c2ccccc2)CCOCC1)C(=O)Nc1cccnc1 | -3.4% (inactive)
4 | COc1cc(C(=O)N2CCCC2)c([N+](=O)[O-])cc1OC | -4.1% (inactive)
5 | COc1cccc(CNC(=O)CC2CCN(S(=O)(=O)c3ccc(Cl)s3)CC2)c1 | -9.77% (inactive)
6 | COc1ccc(CC(=O)Nc2nnc(C3CC(=O)N(c4ccc(Cl)cc4)C3)o2)cc1 (stereo not drawn) | 22.1% (inactive)
7 | O=C(c1cccs1)N1C[C@H](n2cc(C3CC3)nn2)[C@@H](O)C[C@@H]1c1ccccc1 | 4.1% (inactive)
8 | Cc1ccc(N2C(=O)CC(Nc3ccc(N4CCOCC4)cc3)C2=O)c(Br)c1 (stereo not drawn) | 60.1% (active) and 18.3% (inactive)
9 | COc1cccc(-c2nc(C3CCN(S(=O)(=O)c4ccccc4F)CC3)no2)c1 | -3.26% (inactive)
10 | CCc1ccc(CNC(=O)c2c(C)sc3c(=O)n(C4CCCC4)cnc23)cc1 | -6.7% (inactive)
11 | COc1ccc(N2C(=O)C3CCCN3C2c2ccc(Cl)c(Cl)c2)cc1 (stereo not drawn) | 68% (active)
12 | O=C(CN1C(=O)S/C(=C\c2ccccc2)C1=O)Nc1ccccc1Cl | -5% (inactive)
13 | COc1ccc(/C=C2\N=C(c3cccc(Br)c3)OC2=O)cc1 | -5% (inactive)
14 | O=C(CSc1ncnc2c1[nH]c1ccccc12)N1CCc2ccccc2C1 | 0% (inactive)
15 | O=C(C1COc2ccccc2O1)N1CCc2c(nc3cc(-c4ccccc4)[nH]n3c2=O)C1 (stereo not drawn) | 76.2% (active)
16 | Cc1cc(OCC(=O)Nc2ccc(Cl)cn2)ccc1Cl | -7% (inactive)
17 | CCOc1cc(/C=C2\C(=O)NC(=O)N(c3ccc(F)cc3)C2=O)ccc1O | 5% (inactive)
18 | COc1cc(/C=C2/C(=O)N(c3ccc(Cl)c(Cl)c3)N=C2C)ccc1O | 79% (active)
19 | CCOC(=O)CCC(=O)N1CCN(C2=NN=C(c3ccccc3)CS2)CC1 | 32.5% (inactive)
20 | CCN(CC)S(=O)(=O)c1ccc2oc(C(=O)NCC3CCCO3)c(C)c2c1 (stereo not drawn) | 6% (inactive)
21 | O=C(Cc1cccnc1)N1CCCC(c2nc(-c3ccccc3)n[nH]2)C1 (stereo not drawn) | -0.1% (inactive)
22 | O=S(=O)(c1cccnc1)N1CCN(c2ccc(-c3cccs3)nn2)CC1 | -2.7% (inactive)
23 | CC1(C)CC(=O)C2=C(C1)NC1=C(C(=O)c3ccccc31)C2c1ccc(OCc2ccccc2)cc1 (stereo not drawn) | 100% (active)
24 | COc1ccccc1N1CCN(Cc2cc(OC)c3c(c2)OCO3)CC1 | 4.1% (inactive)
25 | Cc1cc2c(cc1C)NC(c1ccc(Cl)s1)C1=C(CC(C)(C)CC1=O)N2 (stereo not drawn) | 51% (active)

Row | Structure (SMILES) | inhibition
26 | Oc1c(C(Nc2ccccn2)c2cccnc2)ccc2cccnc12 (stereo not drawn) | 100% (active)
27 | Cc1ccc(-c2ccc(CN3C(C)C(=O)N(Cc4cn(CCC5OCCCO5)nn4)CCS3(=O)=O)cc2)cc1 (stereo not drawn) | -4% (inactive)
28 | CC(NC(=O)C1CCN(c2nccn3nc(-c4ccccc4)cc23)CC1)c1ccc(F)cc1 (stereo not drawn) | -3.07% (inactive)
29 | COC1=C(N2CCOCC2)C(=O)c2ccccc2C1=O | -2.9% (inactive)
30 | COc1ccc(S(=O)(=O)NCCC2CCN(C(=O)c3ccccc3)CC2)cc1OC | 30.3% (inactive)
31 | CC(C)C(=O)N(C)CC(=O)N1N=C(c2ccccc2Cl)CC1c1ccc(F)cc1 (stereo not drawn) | 57% (active)
32 | Cc1cccc2c(C(=O)N3CCOCC3)cc(-c3ccccc3)nc12 | 26.2% (inactive)
33 | Cc1cccc(NC(=O)N2CCc3c(c(-c4nc(C5CC5)no4)nn3C)C2)c1 | 34.8% (inactive)
34 | O=C(Cc1nc(-c2ccccn2)n[nH]1)NC1CCCCCC1 | 98% (active)
35 | COc1ccc(C(=O)Nc2ccccc2F)cc1OC | -1.2% (inactive)
36 | COc1ccc(C(=O)Nc2cccc(NC(=O)c3ccc(Cl)cc3Cl)c2)cc1 | 4.1% (inactive)
37 | COc1ccc(-c2c(C(F)(F)F)oc3cc(O)ccc3c2=O)cc1 | 10% (inactive) and -0.6% (inactive)
38 | Cc1nc(C2CCN(C(=O)c3cccc(F)c3)CC2)sc1C(=O)NCc1cccnc1 | 9.99% (inactive)
39 | CC(Cc1c[nH]c2ccccc12)NC(=O)c1ccncc1 (stereo not drawn) | 2.9% (inactive) and 3% (inactive)
40 | Cc1ccc(N2CCC(C(=O)NCc3ccc(F)cc3)C2=O)cc1Cl (stereo not drawn) | -0.5% (inactive)
41 | COc1cc(OC)cc(C(=O)Nc2nc(C)c(C)s2)c1 | 9.5% (inactive)
42 | O=[N+]([O-])c1ccc(CN2CC(N3CC=CC3)CS2(=O)=O)cc1 (stereo not drawn) | -3% (inactive)
43 | Cc1nnc(NC(=O)CSc2nc(C(C)C)ccc2C#N)s1 | -5% (inactive)
44 | Cn1c(C2CCN(C(=O)Cc3ccccc3)C2)nc2ccncc21 (stereo not drawn) | -1.65% (inactive)
45 | CCCCN(CC)C(=O)c1cc(Cl)ccc1OC | -8.5% (inactive)
46 | COc1ccc(NC(=O)c2ccc(OC)c([N+](=O)[O-])c2)cc1Cl | -0.1% (inactive)
47 | COc1ccc(-c2c(C)c3ccc(OCCN4CCCCC4)cc3oc2=O)cc1OC | -2.1% (inactive)
48 | CNC(=O)c1ccc2c(c1SC)C(=O)c1ccccc1C2=O | -3% (inactive)
49 | COc1ccc(-c2cc3c(c4c2ccn4C)C2CCC3C2)cn1 (stereo not drawn) | 52.6% (active)
50 | CCCC1c2cccn2CCN1C(=O)Nc1ccccc1C (stereo not drawn) | 6.33% (inactive)

Row | Structure (SMILES) | inhibition
51 | N=C1S/C(=C\c2ccc(-c3ccccc3[N+](=O)[O-])o2)C(=O)N1c1ccc2c(c1)OCO2 | 26% (inactive)
52 | CCC1CO/C(=C(\C(=C(Cl)Cl)N2CCOCC2)[N+](=O)[O-])N1 (stereo not drawn) | -5% (inactive)
53 | Cc1cccc(C(=O)N2CCN(c3nc4ccccc4n(CC(C)C)c3=O)CC2)c1 | -13.3% (inactive)
54 | CC(C)(C)C(=O)NCCNc1ccc([N+](=O)[O-])cc1 | 2.2% (inactive)
55 | O=C(Nc1cccc(C(F)(F)F)c1)C(=O)c1c(O)[nH]c2ccccc12 | 10% (inactive)
56 | Cc1cc(C(=O)NCCCn2ccnc2)ccc1[N+](=O)[O-] | -2.3% (inactive)
57 | O=C(Nc1ccc2c(c1)OCCO2)C1CCc2sc(C(=O)N3CCCC3)cc2C1 (stereo not drawn) | 12.3% (inactive)
58 | CCOc1ccccc1NC(=O)N1CC2CN(S(=O)(=O)c3ccc(C)cc3)CC(C1)O2 | -6.22% (inactive)
59 | COC(=O)c1ccc(CN2CCCC2c2cc(C)on2)cc1 (stereo not drawn) | 1.57% (inactive)
60 | N#C/C(=C\c1ccccc1F)c1nc(-c2cccc([N+](=O)[O-])c2)cs1 | 5.7% (inactive)
61 | O=C(N/N=C/C=C\c1ccco1)c1ccco1 | inactive
62 | O=C(c1ccsc1)N1CCCC2(C1)Nc1ccccc1NC2=NC1CCCC1 (stereo not drawn) | 4.96% (inactive)
63 | Cc1cc(NN)nc(-c2ccccc2O)n1 | 53.5% (active)
64 | COc1ccccc1N1CCN(C(=O)c2cn3ccc(C)cc3n2)CC1 | 0.9% (inactive)
65 | COc1ccc(-c2cc3nc4c(c(=O)n3[nH]2)CCN(C(=O)c2ccccc2C)C4)cc1 | 65.3% (active)
66 | O=S1(=O)CC(N2CCN(Cc3ccccc3F)CC2)CN1Cc1cn(Cc2cccc(C(F)(F)F)c2)nn1 (stereo not drawn) | 6.8% (inactive)
67 | Cc1[nH]nc(-c2ccsc2)c1NC(=O)Cc1ccccc1 | -4% (inactive)
68 | CCCc1ccc(OCC(=O)c2ccc(O)c(C)c2O)cc1 | 80.4% (active)
69 | O=C(C1CC1)N1N=C(c2ccc(Br)cc2)CC1(O)C(F)(F)F (stereo not drawn) | -4% (inactive)
70 | Cc1[nH]nc(-c2ccc(S(=O)(=O)N3CCC(N4CCCCC4)CC3)s2)c1C | 7.48% (inactive)
71 | c1csc(CN2CCN(c3cnn4cnnc4c3)CC2)c1 | 0.4% (inactive)
72 | Cc1ccc(C)c(C2CC(c3ccccc3Cl)=NN2C(=O)CN2CCOCC2)c1 (stereo not drawn) | 79.4% (active)
73 | O=C(NCc1ccc2c(c1)OCO2)c1cc2c(s1)CCN(C(=O)c1ccc(F)cc1)C2 | 1.84% (inactive)
74 | CN(C)c1ncccc1NC(=O)c1cccc(C#N)c1 | 0% (inactive)
75 | COc1ccc(Cl)cc1C(=O)N1CCN(c2ccc3nnc(-c4ccco4)n3n2)CC1 | 72% (active)

Row | Structure (SMILES) | inhibition
76 | O=[N+]([O-])C(=C1SCCS1)C(=C(Cl)Cl)N1CCCC1 | 62% (active)
77 | COc1ccc(C2CC(c3ccccc3)=NN2C(=O)c2ccc(Br)o2)cc1 (stereo not drawn) | -1% (inactive)
78 | Cc1nc2sccn2c1-c1csc(Nc2ncccn2)n1 | 3% (inactive)
79 | COc1ccc(C(=O)Nc2cc(-c3ccccn3)no2)cc1 | -10.4% (inactive)
80 | Cc1ccc(C(=O)N2CCCC(COc3ccc(C(=O)N4CCOCC4)cc3)C2)cc1 (stereo not drawn) | 5.35% (inactive)
81 | Cc1cc(C)c(NC(=O)CNC2CC(C)(C)NC(C)(C)C2)c(C)c1 | -6.9% (inactive)
82 | CC1CCN(c2ccc(N)cc2)CC1 | 79.6% (active)
83 | CC1CCN(CC(O)COC2CC3CCC2(C)C3(C)C)CC1 (stereo not drawn) | -1.1% (inactive)
84 | Cc1ccc(C2Oc3ccccc3C3CC(c4cccs4)=NN32)o1 (stereo not drawn) | 63% (active)
85 | O=c1[nH]c(SCc2ccccc2)nnc1-c1ccccc1 | -3% (inactive)
86 | Cc1cccc(N=C/C=C/c2ccc([N+](=O)[O-])cc2)c1 | 72% (active)
87 | COc1cc(C=C(C#N)c2nc(-c3ccc4c(c3)OCO4)cs2)cc(OC)c1OC(C)=O | -4.5% (inactive)
88 | CCOC(=O)N1CCC2(CC1)N=C(c1ccccc1O)CC(c1ccc(F)c(Cl)c1)N2 (stereo not drawn) | 51.8% (active)
89 | Cc1ccccc1C1=N/C(=C\c2ccc(Br)cc2)C(=O)O1 | -1% (inactive)
90 | COc1ccc(-c2ccc3nc(N4CCC(C(N)=O)CC4)sc3n2)cc1 | 27% (inactive)
91 | Cc1ccc(NC(=O)N2CCCC(CC(=O)N3CCN(c4ccccc4F)CC3)C2)cc1 (stereo not drawn) | 8.68% (inactive)
92 | Brc1ccc(Nc2nc(-c3ccc4c(c3)OCO4)cs2)nc1 | -1.1% (inactive)
93 | Cc1cccc(-c2cc3n(n2)CCCN(C(=O)C(C)Oc2ccccc2)C3)c1 (stereo not drawn) | 42.9% (inactive)
94 | CCCN(CCC)CCCNC(=O)CSc1nc2nc(C)c(Cc3ccccc3)c(C)n2n1 | 7% (inactive)
95 | COc1ccc(OC)c(C=C2Oc3c(ccc(O)c3CN3CCCCC3C)C2=O)c1 (stereo not drawn) | -1.3% (inactive)
96 | CCCn1cnnc1C1CCCCN1C(=O)c1ccncc1 (stereo not drawn) | -3.5% (inactive)
97 | COC(=O)C1CN(CC(C)C)CCS(=O)(=O)N1Cc1ccc(F)cc1 (stereo not drawn) | 7.2% (inactive)
98 | COc1ccc(C(CCN2CCOCC2)c2c(OC)cc(OC)c3c2OC(=O)CC3c2ccc(OC)cc2)cc1 (stereo not drawn) | 71.6% (active)
